Source: PubChem BioAssay (NCATS)
“And” between values parts separate entries of the source, which are not always exact repeats. Identical values can stand only once. Results filed as inconclusive are left out. Some compounds were tested as several samples or in several runs, with calls that do not always agree. The source made the active and inactive calls. Unless noted, calls follow the shape of the dose curve; as a rule, active = well fitted curve in the direction sought with a large enough effect; inconclusive = small, poorly fitted or top-dose-only effect, or another doubt; inactive = no such curve, though single readings can be large; an effect the other way counts as inactive or inconclusive.

Legend:
[1] = molecular target: Endonuclease 4 (Escherichia coli (strain K12)) (UniProt P0A6C1); assay: Counterscreen for APE1 Inhibitors: qHTS Validation Assay for Inhibitors of Endonuclease IV (AID 1708)
Summary of the method: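 Measured as reaction progress, the fluorescence gain between first and third kinetic reads after adding 50 nM TAMRA/BHQ-2 THF duplex to 2 nM enzyme preincubated 15 min with compound; 2 mM MgCl2, pH 7.5.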

[2] = molecular target: Rap guanine nucleotide exchange factor 3 (Homo sapiens) (UniProt O95398); assay: Confirmatory qHTS for antagonist of cAMP-regulated guanine nucleotide exchange factor 3 (EPAC1) (AID 1645880); also: nearly all actives have a fitted effect of over 55% in size
Rap guanine nucleotide exchange factor 3 (Homo sapiens), sequence (O95398 whole entry, looked up): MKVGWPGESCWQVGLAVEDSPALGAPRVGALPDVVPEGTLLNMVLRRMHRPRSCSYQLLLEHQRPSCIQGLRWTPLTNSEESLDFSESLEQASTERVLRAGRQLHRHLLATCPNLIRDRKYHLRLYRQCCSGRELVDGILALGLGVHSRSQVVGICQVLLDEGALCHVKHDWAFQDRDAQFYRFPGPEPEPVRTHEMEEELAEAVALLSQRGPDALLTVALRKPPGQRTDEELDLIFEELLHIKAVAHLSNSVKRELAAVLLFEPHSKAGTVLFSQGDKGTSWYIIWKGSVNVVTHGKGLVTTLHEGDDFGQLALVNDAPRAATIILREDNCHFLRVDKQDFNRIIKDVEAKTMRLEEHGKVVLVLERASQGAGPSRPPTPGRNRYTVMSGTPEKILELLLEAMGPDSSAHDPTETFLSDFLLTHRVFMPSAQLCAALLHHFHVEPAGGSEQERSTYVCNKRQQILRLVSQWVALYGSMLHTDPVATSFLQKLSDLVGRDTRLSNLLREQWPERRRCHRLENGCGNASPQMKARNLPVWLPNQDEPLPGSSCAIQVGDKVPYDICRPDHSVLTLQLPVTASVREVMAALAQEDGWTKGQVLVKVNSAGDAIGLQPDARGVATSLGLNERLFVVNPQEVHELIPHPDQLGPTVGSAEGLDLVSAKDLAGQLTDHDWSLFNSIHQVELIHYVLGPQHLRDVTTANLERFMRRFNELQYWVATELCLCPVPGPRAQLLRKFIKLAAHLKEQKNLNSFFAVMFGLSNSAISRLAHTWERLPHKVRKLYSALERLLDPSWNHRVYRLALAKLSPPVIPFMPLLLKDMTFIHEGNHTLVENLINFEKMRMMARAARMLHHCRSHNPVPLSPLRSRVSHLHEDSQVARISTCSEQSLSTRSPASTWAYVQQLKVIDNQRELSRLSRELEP
Summary of the method: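 Released BODIPY-GDP fluoresces less than Rap1-bound BODIPY-GDP; the signal is followed at 480/540 nm at 5-min intervals over 30 min, after 5 min at room temperature. Reactions contain 100 nM EPAC1, 250 nM RAP1B-BODIPY-GDP and 50 uM GDP; results are normalized to ATA and DMSO.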

[3] = Counterscreen for APE1 Inhibitors: Fluorescent Dye Displacement Validation Assay (AID 1707)
Summary of the method: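 Endpoint fluorescence read at 480 nm excitation / 540 nm emission; DNA-binding compounds lower signal by displacing 250 nM Thiazole Orange from 50 nM dsDNA containing a tetrahydrofuran abasic site, Tris-HCl pH7.5 buffer with NaCl and MgCl2.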

[4] = Cell Viability - Hek293 (AID 427;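 active = compounds whose dose-response curve shows a full or clear partial loss of cell viability, called from curve shape rather than a numeric limit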;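 also: potency is read from the fitted curve at half-maximal effect; cells exposed to compound for 40 hours at 37 °C before reading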); conditions: qHTS
Summary of the method: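 qHTS, human embryonic kidney (adenovirus-transformed) cells; 40 hr cpd, 37 °C; CellTiter-Glo ATP luminescence. Norm: DMSO = 0, 100 uM tamoxifen = 100% inhibition. Hill-fit AC50.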

[5] = MultiTox-Fluor Cytotoxicity Assay - LYMP1-001 - Live Cells (AID 947)
[6] = Cell Viability - LYMP2-004 (AID 966); also: nearly all actives have a fitted effect of over 65% in size
Summary of the method: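 Viable-cell number estimated from ATP luminescence (CellTiter-Glo) in 2500 human lymphoblastoid cells/well after 24 hr at 37 C with compound. AC50 fitted to the standard Hill equation.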

[7] = Cell Viability - LYMP2-005 (AID 967); also: series mostly up to about 92 µM
Summary of the method: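 Steps: seed 2500 LYMP2-005 cells/well, incubate 5 h at 37 C, add compound, incubate 24 h at 37 C, add CellTiter-Glo, wait 30 min at RT, read luminescence. Concentration-response data fitted to Hill equation for AC50.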

[8] = Cell Viability - LYMP2-017 (AID 972);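 also: cells exposed to compound for 24 hours at 37 °C; nearly all actives have a fitted effect of over 55% in size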; also: potency is read from the fitted curve at half-maximal effect
Summary of the method: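 In this qHTS format, lymphoblastoid cells in complete medium receive test compound for a day at 37 C before ATP content is quantified by luciferase luminescence. Reported AC50 figures come from standard Hill-equation curve fitting.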

[9] = Cell Viability - LYMP2-008 (AID 980); also: nearly all actives have a fitted effect of over 60% in size
Summary of the method: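 Measured: ATP-dependent luminescence, proportional to viable cell number, in human lymphoblastoid cells treated 24 hr with compound in complete culture medium. Values are AC50s from Hill-equation modelling of qHTS titrations.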

[10] = Cell Viability - LYMP2-016 (AID 984);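 also: cells exposed to compound for 24 hours at 37 °C; nearly all actives have a fitted effect of over 55% in size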
Summary of the method: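 qHTS, 1536-well: 2500 LYMP2-016 cells/well, 5 hr 37 C, compound added, 24 hr 37 C, CellTiter-Glo 30 min RT, luminescence. Tetraoctylammonium bromide positive control. AC50 via Hill fit.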

[11] = Cell Viability - LYMP2-018 (AID 985); also: nearly all actives have a fitted effect of over 50% in size
Summary of the method: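 In this qHTS viability assay, cells are treated for 24 hr and cellular ATP is quantified by luciferase-based luminescence, with tetraoctylammonium bromide as positive control.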

[12] = molecular target: Estrogen receptor (Homo sapiens) (UniProt P03372); assay: qHTS assay for small molecule antagonists of estrogen receptor alpha signaling (AID 588513; active = well fitted curve in the direction sought with a large enough effect in the signal ratio, with a control signal flat, not every such curve was filed as active; the % refers to the signal ratio)
Estrogen receptor (Homo sapiens), sequence (P03372 whole entry, looked up): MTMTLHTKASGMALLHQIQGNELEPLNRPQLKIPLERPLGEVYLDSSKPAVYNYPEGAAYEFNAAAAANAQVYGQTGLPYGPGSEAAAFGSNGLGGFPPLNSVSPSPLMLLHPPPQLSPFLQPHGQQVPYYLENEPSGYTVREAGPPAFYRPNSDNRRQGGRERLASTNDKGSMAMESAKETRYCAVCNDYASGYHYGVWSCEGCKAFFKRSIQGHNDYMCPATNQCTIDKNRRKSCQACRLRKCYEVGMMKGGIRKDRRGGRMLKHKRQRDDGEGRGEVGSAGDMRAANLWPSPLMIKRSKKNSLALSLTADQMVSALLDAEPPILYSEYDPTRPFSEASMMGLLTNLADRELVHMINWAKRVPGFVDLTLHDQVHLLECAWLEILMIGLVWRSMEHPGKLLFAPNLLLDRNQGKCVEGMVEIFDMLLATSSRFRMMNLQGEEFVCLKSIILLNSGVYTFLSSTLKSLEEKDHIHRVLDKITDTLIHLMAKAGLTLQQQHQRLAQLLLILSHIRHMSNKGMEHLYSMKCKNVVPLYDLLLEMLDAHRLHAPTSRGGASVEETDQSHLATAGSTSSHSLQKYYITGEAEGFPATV
Summary of the method: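 Beta-lactamase reporter, antagonist mode, HEK 293 GripTite cells; 0.5nM E2 stimulus, 18 h, 37 C; CCF4 dye 2 h RT; fluorescence. IC50 and efficacy from Hill fits, normalized to E2 and DMSO.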

[13] = molecular target: Peroxisome proliferator-activated receptor gamma (Homo sapiens) (UniProt P37231); assay: qHTS assay for small molecule antagonists of peroxisome proliferator-activated receptor gamma signaling (AID 588537; active = well fitted inhibition curve with a large enough effect in the signal ratio, with a control signal flat, not every such curve was filed as active; the % refers to the signal ratio; also: potency is read from the fitted curve at half-maximal effect)
Peroxisome proliferator-activated receptor gamma (Homo sapiens), sequence (P37231 whole entry, looked up): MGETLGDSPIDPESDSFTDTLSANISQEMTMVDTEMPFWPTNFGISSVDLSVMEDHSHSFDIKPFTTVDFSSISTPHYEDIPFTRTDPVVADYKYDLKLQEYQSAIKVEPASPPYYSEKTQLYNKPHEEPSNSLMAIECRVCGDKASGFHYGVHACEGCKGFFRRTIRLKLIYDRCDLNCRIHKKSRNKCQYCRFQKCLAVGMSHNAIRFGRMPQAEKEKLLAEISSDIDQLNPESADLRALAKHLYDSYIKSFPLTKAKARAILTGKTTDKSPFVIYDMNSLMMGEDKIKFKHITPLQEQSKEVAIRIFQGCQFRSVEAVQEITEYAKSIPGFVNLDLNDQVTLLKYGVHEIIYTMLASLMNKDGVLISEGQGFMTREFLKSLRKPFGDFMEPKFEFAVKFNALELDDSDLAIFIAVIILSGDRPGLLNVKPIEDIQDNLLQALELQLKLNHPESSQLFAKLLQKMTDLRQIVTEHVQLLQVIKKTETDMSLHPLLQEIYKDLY
Summary of the method: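 HEK293 cells, PPAR-gamma-UAS-bla, 3000/well. Pre-incubation 6-6.5 h, 37 C. Compound titration with rosiglitazone 50 nM final, 16 h. CCF4 dye, 2 h RT, dual-emission fluorescence.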

[14] = molecular target: Thyroid hormone receptor beta (Homo sapiens) (UniProt P10828); assay: qHTS assay for small molecule agonists of thyroid hormone receptor beta signaling (AID 588545; calls by dose curve)
Thyroid hormone receptor beta (Homo sapiens), sequence (P10828 whole entry, looked up): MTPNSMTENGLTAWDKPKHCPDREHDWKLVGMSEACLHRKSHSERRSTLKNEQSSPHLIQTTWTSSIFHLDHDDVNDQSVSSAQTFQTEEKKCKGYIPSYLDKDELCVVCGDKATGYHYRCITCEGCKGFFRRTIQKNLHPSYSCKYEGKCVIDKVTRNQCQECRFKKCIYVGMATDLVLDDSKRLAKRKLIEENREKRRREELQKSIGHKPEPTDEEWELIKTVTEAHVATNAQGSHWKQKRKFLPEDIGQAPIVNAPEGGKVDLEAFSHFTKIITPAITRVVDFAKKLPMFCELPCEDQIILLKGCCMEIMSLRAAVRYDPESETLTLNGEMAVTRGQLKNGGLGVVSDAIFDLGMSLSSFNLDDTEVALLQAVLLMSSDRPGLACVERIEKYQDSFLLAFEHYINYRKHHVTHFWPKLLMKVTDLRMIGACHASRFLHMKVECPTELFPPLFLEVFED
Summary of the method: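 Agonist activity was read as beta-lactamase CCF4 fluorescence (405 ex, 460/530 em), scaled between DMSO (0%) and 10 nM T3 (100%), then Hill-fitted for EC50 and efficacy. HEK 293 TR-UAS-bla cells in 2% charcoal/dextran FBS medium were exposed 18 h at 37 C.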

[15] = qHTS assay for small molecule agonists of the antioxidant response element (ARE) signaling pathway (AID 651741; active = well fitted activation curve with a large enough effect in the signal ratio; the % refers to the signal ratio; also: potency is read from the fitted curve at half-maximal effect)
Summary of the method: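 Beta-lactamase reporter expression driven by the antioxidant response element in HepG2 cells was detected by fluorescence with LiveBLAzer B/G FRET substrate (2 h, room temperature) following 16 h compound treatment at 37 C.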

[16] = qHTS assay for small molecule antagonists of the retinoid-related orphan receptor gamma (ROR-gamma) signaling pathway - cell viability counter screen (AID 720652; active = well fitted curve in the direction sought with a large enough effect in the repeat runs; an effect the other way counts as inactive or inconclusive;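 also: CHO reporter cells with doxycycline-induced ROR-gamma expression; series mostly up to about 92 µM; compound exposure lasted 16 hr before ATP read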)
Summary of the method: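 ATP-based viability readout in the ROR-gamma reporter CHO cells after 16 hr compound exposure under doxycycline induction.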

[17] = Cell Viability - LYMP2-021 (AID 974);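 also: compound exposure lasts 24 hours at 37 °C; nearly all actives have a fitted effect of over 55% in size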; also: potency is read from the fitted curve at half-maximal effect
Summary of the method: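 In qHTS format, compounds are tested against 2500 lymphoblastoid cells per well for 24 h; viable cell number is inferred from ATP-driven luciferase light, and Hill-equation fitting yields AC50 values.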

[18] = Cell Viability - LYMP2-020 (AID 986); also: nearly all actives have a fitted effect of over 55% in size; also: potency is read from the fitted curve at half-maximal effect
Summary of the method: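 Cells at 2500 per well receive a 24 hr compound exposure at 37 C. Viability is measured as ATP-dependent luciferase luminescence, with AC50 modeled from qHTS concentration-response curves.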

[19] = molecular target: Vitamin D3 receptor (Homo sapiens) (UniProt P11473); assay: qHTS assay for small molecule antagonists of vitamin D receptor signaling (AID 588541; calls by dose curve;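 also: receptor activated by calcitriol during compound treatment; series mostly up to about 77 µM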)
Vitamin D3 receptor (Homo sapiens), sequence (P11473 whole entry, looked up): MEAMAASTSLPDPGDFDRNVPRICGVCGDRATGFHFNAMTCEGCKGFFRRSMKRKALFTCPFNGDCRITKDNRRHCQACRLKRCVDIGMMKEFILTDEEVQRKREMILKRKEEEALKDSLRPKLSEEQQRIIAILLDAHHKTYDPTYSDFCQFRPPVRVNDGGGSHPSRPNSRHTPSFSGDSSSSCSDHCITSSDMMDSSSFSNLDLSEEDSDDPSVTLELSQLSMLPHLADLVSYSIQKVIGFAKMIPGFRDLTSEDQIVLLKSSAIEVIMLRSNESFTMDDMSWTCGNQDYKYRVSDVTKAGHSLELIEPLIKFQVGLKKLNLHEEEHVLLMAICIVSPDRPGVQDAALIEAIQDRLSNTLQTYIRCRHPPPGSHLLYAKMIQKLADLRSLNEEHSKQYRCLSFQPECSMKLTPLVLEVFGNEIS
Summary of the method: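 VDR-UAS-bla HEK293T cells (2000/well, 2% charcoal-stripped FBS) were treated with titrated compounds plus 1-alpha,25-dihydroxyvitamin D3 (50 nM or 3 nM final) for 16 h at 37 C. CCF4 beta-lactamase fluorescence was read; Hill fits gave IC50.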

[20] = molecular target: Vitamin D3 receptor (Homo sapiens) (UniProt P11473); assay: qHTS assay for small molecule agonists of vitamin D receptor signaling (AID 588543; calls by dose curve)
Summary of the method: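 β-lactamase reporter, VDR-UAS-bla HEK293T, agonist mode. Cells plated 5 h at 37 °C, compound titration 16 h at 37 °C, CCF4 dye 2 h RT, ratio 460/530 nm. Hill fit → EC50, efficacy vs 50 nM 1α,25-(OH)2D3.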

Measured: Potency

CCCN1CCc2cc(O)cc3c2C1Cc1ccc(O)c(O)c1-3 (configuration not stated)
inactive: [1]

O=C1c2ccccc2-c2cccc3cccc1c23
inactive: [2]

CC1=NCCc2c1[nH]c1cc(O)ccc21
inactive: [2]

CCCN1CCc2cccc3c2C1Cc1ccc(O)c(O)c1-3 (configuration not stated)
inactive: [3] | [1]

CNC(=O)O/N=C/C(C)(C)SC
inactive: [4] > 92 µM | [5] | [6] | [7] | [8] | [9] | [10] | [11] | [12] | [14] | [16]
active: [15] 27.3 µM
inactive and 39.8 µM (active): [13]

CC(=O)OC1CC2C(C)(C)C(=O)C=C[C@]2(C)C2CC[C@]3(C)C(=CC(=O)OC3c3ccoc3)[C@]12C (some centres not stated)
inactive: [2]

CC(C)[C@@]1(NC(=O)[C@@H]2C[C@@H]3c4cccc5[nH]cc(c45)C[C@H]3N(C)C2)O[C@@]2(O)C3CCCN3C(=O)[C@H](Cc3ccccc3)N2C1=O (some centres not stated)
inactive: [3] | [1]

C[C@]12CC[C@H](O)CC1=CCC1C2CC[C@]2(C)C(=O)CC[C@@H]12 (some centres not stated)
inactive: [3] | [1]

C=CCc1ccc2c(c1)OCO2
inactive: [4] > 92 µM | [5] | [6] | [7] | [8] | [17] | [9] | [10] | [11] | [18] | [19] | [20] | [14]

O=C(OC1CCN(CCCl)CC1)C(c1ccccc1)c1ccccc1
inactive: [3] | [2]

c1ccc(N=Nc2ccccc2)cc1
inactive: [4] > 92 µM | [6] | [7] | [10] | [11] | [18] | [13] | [19] | [20] | [16]

ClC1=C(Cl)C2(Cl)C3C(Cl)C=CC3C1(Cl)C2(Cl)Cl (configuration not stated)
inactive: [9] | [10] | [12] | [13]

CCOCN(C(=O)CCl)c1c(C)cccc1CC
inactive: [5] | [20] | [16]
active: [8] 50.1 µM | [17] 50.1 µM | [15] 7.5 µM and 7.7 µM

C/C=C/c1ccc2c(c1)OCO2
inactive: [4] > 92 µM | [5] | [6] | [7] | [8] | [17] | [9] | [10] | [11] | [18] | [19] | [20] | [14] | [16]

O=S1OCC2C(CO1)C1(Cl)C(Cl)=C(Cl)C2(Cl)C1(Cl)Cl (configuration not stated)
inactive: [17] | [9] | [11] | [18] | [12] | [19] | [14]
active: [15] 66.8 µM

ClC1=C(Cl)C2(Cl)C3C4C=CC(C4)C3C1(Cl)C2(Cl)Cl (configuration not stated)
inactive: [12] | [13] | [19] | [20]
active: [17] 63.1 µM | [18] 50.1 µM | [15] 66.8 µM
